# From PubChem BioAssay AID488969 (Vanderbilt High Throughput Screening Facility, 2010)
# The full ranking holds about 110,000 compounds; the median of “z-score” is about -0.1, and the highest 2% start at about 2. Many of the other results were omitted from the sample, so the highest values are more common in it than they were. The source made the active and inactive calls.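 The calls were made as follows: active = z-score in the third read window above 3 or below -3; inactive = the rest.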
# Biological target: Metabotropic glutamate receptor 8 (Rattus norvegicus) (UniProt P70579)
# Sequence (P70579 whole entry, looked up): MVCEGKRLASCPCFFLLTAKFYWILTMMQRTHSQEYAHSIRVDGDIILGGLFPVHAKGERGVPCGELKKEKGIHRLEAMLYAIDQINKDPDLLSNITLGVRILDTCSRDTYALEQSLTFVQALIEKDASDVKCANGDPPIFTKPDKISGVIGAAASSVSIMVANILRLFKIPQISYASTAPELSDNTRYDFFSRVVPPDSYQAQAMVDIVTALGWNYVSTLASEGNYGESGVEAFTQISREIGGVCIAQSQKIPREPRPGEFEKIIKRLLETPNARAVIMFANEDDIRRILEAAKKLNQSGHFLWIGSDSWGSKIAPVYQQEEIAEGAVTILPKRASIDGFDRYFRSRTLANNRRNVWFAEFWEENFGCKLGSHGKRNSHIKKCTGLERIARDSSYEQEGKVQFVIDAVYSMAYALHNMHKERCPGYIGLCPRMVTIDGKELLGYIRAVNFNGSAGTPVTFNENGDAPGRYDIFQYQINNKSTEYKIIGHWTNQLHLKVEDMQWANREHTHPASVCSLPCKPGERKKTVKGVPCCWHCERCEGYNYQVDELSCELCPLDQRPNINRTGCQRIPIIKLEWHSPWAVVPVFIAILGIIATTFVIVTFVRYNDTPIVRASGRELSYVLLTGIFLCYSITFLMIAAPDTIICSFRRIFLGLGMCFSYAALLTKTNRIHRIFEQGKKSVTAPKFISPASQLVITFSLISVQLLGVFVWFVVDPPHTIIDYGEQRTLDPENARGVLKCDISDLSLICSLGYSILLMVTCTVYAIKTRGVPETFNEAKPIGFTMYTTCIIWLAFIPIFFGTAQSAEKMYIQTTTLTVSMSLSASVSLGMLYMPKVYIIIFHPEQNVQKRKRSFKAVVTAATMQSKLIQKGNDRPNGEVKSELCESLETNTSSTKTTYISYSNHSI
# Test: rat mGluR8 modulators via GIRK flux, primary screen, cell-based, thallium flux, HTS (AID 488969)
# Settings: HEK293 rat mGluR8, GIRK (G protein-gated inwardly rectifying potassium channel) thallium flux, FluoZin2; at 10 µM; stronger effect = higher value; submaximal glutamate (EC20) added with thallium
row,SMILES,z-score
1,CC12CCC(C(=O)N3CCc4ccccc43)(CC1=O)C2(C)C (stereo not given),0.155
2,CCN(CC)S(=O)(=O)c1cccc(-c2nnc(SC(C)C(N)=O)n2CCc2ccccc2)c1 (stereo not given),-0.152
3,CN(CC(=O)Nc1ccncc1)S(=O)(=O)c1ccc(Br)cc1,-0.284
4,CCn1c2ccccc2c2cc(NC(=O)C/C(C)=N/NC(=O)c3ccccc3N)ccc21,-0.0756
5,Cc1cccc(CC2CC(=O)N(c3ncccn3)C2=O)c1 (stereo not given),-0.533
6,Cc1noc(/C=C/N(C)C)c1S(=O)(=O)N1CCCC(C(=O)NCc2ccc(F)cc2)C1 (stereo not given),2.21
7,CCCCNC(=O)CSc1nc2cc(OC)c(OC)cc2c(=O)n1Cc1ccc(OC)cc1,-0.298
8,CCN(C(=O)CSc1nc2ccccc2n1CCc1ccccc1)C1CCS(=O)(=O)C1 (stereo not given),3.88 (active)
9,Cc1cc(Cl)ccc1OCC(=O)Nc1ccccc1N1CCOCC1,2.81
10,O=c1c2c3c(sc2nc2n1CCCC2)CCCC3,-0.196
11,C#CCn1c(=NC(=O)c2ccccc2[N+](=O)[O-])sc2cc(S(C)(=O)=O)ccc21,-0.119
12,Cc1cc(C(F)(F)F)nc(SCC(=O)NC2=NC(=O)C(C)S2)n1 (stereo not given),0.475
13,CSc1ccccc1NC(=O)CN(c1ccccc1Br)S(C)(=O)=O,2.04
14,Cc1ccc(-n2c([C@@H]3C[C@H]3c3ccccc3)n[nH]c2=S)cc1,0.209
15,CCn1c(=O)n(CC)c2cc([N+](=O)[O-])ccc21,-0.0668
16,COc1cc(-n2c(C)nc3cc(C(=O)NCCN4CCOCC4)ccc32)cc(OC)c1OC,-0.57
17,COc1cccc(C(=O)Nc2c(F)c(F)c(F)c(F)c2F)c1,-0.711
18,COc1ccc(-n2c(SCC(=O)Nc3ccc(C(=O)O)cc3)nnc2-c2cccs2)cc1,0.0972
19,CCC(Oc1ccccc1)C(=O)N1CCN(C(=O)C(CC)Oc2ccccc2)CC1 (stereo not given),-0.159
20,O=C(N=Nc1c(O)n(Cc2ccccc2)c2ccccc12)c1ccc(O)cc1,-0.143
21,COCCCNC(=O)C1CCCCN1S(=O)(=O)c1ccc(F)cc1 (stereo not given),0.633
22,C/C=C(\C)c1nnc(NC(=O)c2ccco2)s1,-0.358
23,S=C(N/N=C/c1ccccc1)N1CCOCC1,2.65

row,SMILES,z-score
1,CCOc1cc(C(=S)N2CCOCC2)ccc1OS(=O)(=O)c1ccccc1,-0.19
2,Cc1ccc(S(=O)(=O)N2CCN(C(=O)CN3C(=O)NC4(CCOc5ccccc54)C3=O)CC2)cc1 (stereo not given),0.106
3,COc1cc(/C=N\NC(=O)c2ccc(=O)[nH]n2)cc(OC)c1OC,0.00269
4,Cc1cccc(C(=O)NC(=S)N2CCN(C(=S)NC(=O)c3cccc(C)c3)CC2)c1,0.153
5,CCOCC(=O)Nc1nnc(C2CCCCC2)s1,0.0573
6,O=C(Nc1ccc(Cl)cc1)Nc1ccccc1C(=O)NCc1ccco1,-0.534
7,CN(C)S(=O)(=O)c1cccc(NC(=O)Cn2cnc3ccccc3c2=O)c1,0.0344
8,Cc1cccc(CSc2cccc3cccnc23)c1,8.5 (active)
9,O=S(=O)(NC1CC1)c1ccc(S(=O)(=O)N(Cc2ccccn2)C2CCCC2)cc1,-0.114
10,Cc1ccc(NS(=O)(=O)c2cccc(C(=O)N/N=C/c3c(C)nn(-c4ccccc4)c3N3CCCC3)c2)c(C)c1,-0.38
11,CN(C(=O)Nc1ccc(Cl)cc1Cl)[C@H]1c2cc(Br)ccc2OC[C@H]1CO,-0.211
12,Oc1ccccc1N1CCN(c2ncccn2)CC1,0.0492
13,COC(=O)c1cc(OC)c(OC)cc1NC(=S)Nc1cccc(Cl)c1,0.731
14,Cc1ccc(OCC(=O)NNC(=O)c2cccnc2)cc1,0.0457
15,CC1CCN(C(=O)Cn2c(=O)n(Cc3ccc4c(c3)OCO4)c(=O)c3ccccc32)CC1,-1.65
16,Clc1ccccc1CSc1nc2ccncc2[nH]1,0.533
17,Cc1ccc(C(=O)N2CCN(c3ccc(C(F)(F)F)cn3)CC2)c(C)c1,-0.0998
18,O=C(Nc1nnc(-c2ccco2)o1)c1ccc2ccccc2c1,2.95
19,CCn1c(COc2ccccc2C)nc2ccccc21,-1.56
20,CCCn1c(SCC(=O)N2CCCc3ccccc32)nnc1-c1ccccn1,-0.0622
21,Oc1[nH]c2ccccc2c1N=NC(=S)NCCc1ccccc1,3.06 (active)
22,CNC(=S)SCCOc1ccc(C)cc1,6.37 (active)
23,CC1(C)CC(=O)C(N=Nc2ccc(Cl)cc2)=C(O)C1,-0.154

row,SMILES,z-score
1,Cc1cccc(NC(=O)c2cc(NC(=O)c3ccco3)ccc2Cl)n1,-0.288
2,CC1Cc2ccccc2N1C(=S)Nc1ccc(S(N)(=O)=O)cc1 (stereo not given),0.0257
3,C=CCn1c(SCc2ccccc2)nc(O)cc1=O,2.19
4,CCN=c1sc2ccccc2n1CC(O)COc1ccccc1 (stereo not given),0.979
5,COC(=O)c1sc2nc(-c3ccco3)ccc2c1N,2.53
6,COc1ccc(-c2nn(-c3ccccc3)cc2C(=O)O)cc1OC,0.191
7,N#Cc1cccc(NC(=O)c2ccccc2C(=O)O)c1,-0.112
8,Cc1ccc(-c2cc(C(=O)Nc3ccccc3C)c3ccccc3n2)o1,0.279
9,CCOC(=O)c1ccc(NC(=O)CCNC(=O)c2ccc([N+](=O)[O-])cc2)cc1,-0.327
10,CCN1CCCC1CNC(=O)C(=O)Nc1ccccc1OC (stereo not given),0.00956
11,CC(C)Cc1nc2oc3c(NCCCN4CCOCC4)ncnc3c2c2c1CCC2,0.0144
12,COc1ccccc1Nc1nc2nonc2nc1N1CCC(C)CC1,-0.00241
13,CS(=O)(=O)N1CCN(c2ccc(NC(=O)c3cccnc3Cl)cc2)CC1,0.393
14,O=C(NC(Nc1nc2ccc([N+](=O)[O-])cc2s1)(C(F)(F)F)C(F)(F)F)c1ccccc1Cl,9.65 (active)
15,Cn1c(N)c(C(=O)CCl)c(=O)n(C)c1=O,0.0911
16,C=CCOc1ccc(/C(O)=C2\C(=O)C(=O)N(CCCOC)C2c2ccc(O)c(OC)c2)cc1 (stereo not given),-0.44
17,O=C(Nc1ccccc1)C(c1ccccc1)C1CCCC1 (stereo not given),-0.474
18,CCOc1ccc(N/C(=C(/C(Cl)=C(Cl)Cl)[N+](=O)[O-])n2cncn2)cc1,-0.895
19,CCNC(=S)Nc1ccc(Cl)cc1Cl,0.108
20,Cc1nc2cc(-c3ccc(Cl)cc3)nn2c(C)c1CCC(=O)NCc1ccco1,-0.0434
21,COc1ccccc1OCC(=O)Nc1oc(-c2ccccc2)c(-c2ccccc2)c1C#N,2.87
22,Cc1ccc(C(=O)N/N=C/C2=Cc3ccccc3OC2C)cc1 (stereo not given),3.08 (active)
23,O=C(NN1CCOCC1)c1cc(-c2ccccc2)nc2ccccc12,-0.494

row,SMILES,z-score
1,Cc1ccc(OCCn2c(=O)sc3ccccc32)cc1,-0.193
2,CC(=O)Nc1ccc(NC(=O)COC(=O)Cc2cccs2)cc1,-0.0463
3,COc1ccc(NC2=Nc3cccc4cccc2c34)cc1,-0.54
4,CCOC(=O)c1ccc(Nc2ncnc3nc[nH]c23)cc1,-0.0179
5,COc1ccc(NC(=O)N2CCc3ccccc32)cc1,0.323
6,COc1ccc(N(C)S(=O)(=O)c2c(C)[nH]c(=O)[nH]c2=O)cc1,0.02
7,Cc1c(C(=O)O)cccc1-c1ccc(C=O)o1,0.12
8,COc1ccccc1-n1c(SCC(=O)N2CCc3ccccc32)nc2c(c1=O)SCC2,-0.558
9,Cc1cc(C)c(C)c(S(=O)(=O)NNC(=O)c2cccc(S(=O)(=O)N3CCOCC3)c2)c1C,-0.174
10,Cc1ccc2nc(NC(=O)CSc3nc4ccccc4o3)sc2c1,0.182
11,Cc1ccccc1OCC(=O)O/N=C(\N)Cc1cccs1,3.93 (active)
12,Cc1cc(C)n(-c2nc3ccccc3nc2Nc2ccc(CC(=O)O)cc2)n1,1.13
13,Cc1ccccc1C(=O)NC(=S)Nc1sc2c(c1C#N)CCC(C)C2 (stereo not given),1.82
14,CCn1cnc2sc(C(=O)N3CCN(Cc4ccc5c(c4)OCO5)CC3)c(C)c2c1=O,2.58
15,OC(COCc1ccc2c(c1)OCO2)CN1CCN(Cc2ccccc2)CC1 (stereo not given),-0.00855
16,O=C(N/N=C\c1ccc(Sc2ccccn2)o1)c1cccc(F)c1,-0.471
17,CCC1CCCCN1C(=O)C1CC(c2cc(Cl)c(OC)cc2OC)=NO1 (stereo not given),-0.518
18,CCCCNC(=O)c1ccccc1C(=O)NCCCC,0.0704
19,Cc1sc2nc(SCC(=O)NCc3ccco3)n(C)c(=O)c2c1C,-0.982
20,COc1ccc(-n2cc(C(=O)O)c3ccccc3c2=O)cc1,2.28
21,CCOc1ccc2nc(N3C(=O)/C(=C/c4ccccc4)NC3=S)sc2c1,3.66 (active)
22,CC(C)Cn1c(-c2csc3c2CCCC3)n[nH]c1=S,-1.59
23,CC1=CC(C)(C)Nc2ccc(OC(=O)C(Cc3ccccc3)N3C(=O)C4CCCCC4C3=O)cc21 (stereo not given),2.63

row,SMILES,z-score
1,C=CCONC(=O)c1cc(OCC(F)(F)F)ccc1OCC(F)(F)F,-0.0898
2,O=C(Nc1nc2ccccc2s1)C1CC(=O)N(c2ccc(Br)cc2)C1 (stereo not given),0.374
3,COc1ccc(-n2nnnc2SCC(=O)N2CCOCC2)cc1,3.28 (active)
4,CCCC(=O)NCc1ccc2c(c1)cc(C)n2C,-0.371
5,O=C(CNC(=O)c1ccccc1F)NCCOc1ccccc1Cl,-0.065
6,CCN(CC)CCN1C(=O)c2oc3ccccc3c(=O)c2C1c1ccc(C)cc1 (stereo not given),8.12 (active)
7,O=C(NNc1c2ccccc2nc2ccccc12)c1ccc(O)cc1O,0.0188
8,Cc1ccc(S(=O)(=O)NCC(C)NS(C)(=O)=O)cc1 (stereo not given),-0.186
9,O=C1CC(N2CCC(O)(c3ccc(Cl)cc3)CC2)C(=O)N1 (stereo not given),0.198
10,CCOC(=O)Nc1ccc2c(c1)Nc1ccccc1S2,-0.571
11,CC(C)n1c2ccccc2c2nc3ccccc3nc21,-0.47
12,COCCn1c(C)cc(C(=O)COC(=O)c2cncc(Br)c2)c1C,0.145
13,O=C(Nc1cccc2ccccc12)c1ccccc1NS(=O)(=O)c1cccc2cccnc12,-0.0553
14,Cn1cccc1CNC1CCCC1,-1.43
15,Nc1nc(SCC(=O)NCCCO)nc2sc3c(c12)CCC3,1.08
16,Cc1ccc(C)c(-n2ccnc2SCC(=O)O)c1,-0.0351
17,O=C(Nc1nnc(-c2ccc3c(c2)CCCC3)o1)c1ccccc1,15.5 (active)
18,COc1ccc(-c2oc3ncn(CCN4CCOCC4)c(=N)c3c2-c2ccc(OC)cc2)cc1,2.6
19,O=C(O)c1ccccc1NS(=O)(=O)c1cccc(C(F)(F)F)c1,-0.814
20,CCC(=O)c1ccc(N2CCCC2)c(F)c1,0.0378
21,CN1CCN(S(=O)(=O)c2cccc(S(=O)(=O)c3cccc(S(=O)(=O)N4CCN(C)CC4)c3)c2)CC1,14 (active)
22,COc1ccc(-c2nnc(NC(=O)c3ccc(S(=O)(=O)N4CCCc5ccccc54)cc3)o2)cc1,2.07
23,Cc1sc2ncnc(NCc3ccco3)c2c1C,-0.47
